# A selection: hits, their analogues and other compounds. The true share with any hit is near 1.8%.
# Neddyl block = inhibitors of human cullin neddylation. TR-FRET cullin neddylation, biochemical. AID 651699. 360,000 tested, 0.58% active. inhibition, % at 25 µM. P61081+Q13564; in the data active = inhibition above about 36%
# HDAC3 inh = inhibitors of human histone deacetylase 3; O15379; recombinant HDAC3, fluorogenic peptide/trypsin coupled, fluorescence; inhibition, % at 8.3 µM; 320,000 tested, 0.15% active; AID 2718; in the data active = inhibition above about 26%, passing the limit was not always enough
# Target sequence (O15379 whole entry, looked up): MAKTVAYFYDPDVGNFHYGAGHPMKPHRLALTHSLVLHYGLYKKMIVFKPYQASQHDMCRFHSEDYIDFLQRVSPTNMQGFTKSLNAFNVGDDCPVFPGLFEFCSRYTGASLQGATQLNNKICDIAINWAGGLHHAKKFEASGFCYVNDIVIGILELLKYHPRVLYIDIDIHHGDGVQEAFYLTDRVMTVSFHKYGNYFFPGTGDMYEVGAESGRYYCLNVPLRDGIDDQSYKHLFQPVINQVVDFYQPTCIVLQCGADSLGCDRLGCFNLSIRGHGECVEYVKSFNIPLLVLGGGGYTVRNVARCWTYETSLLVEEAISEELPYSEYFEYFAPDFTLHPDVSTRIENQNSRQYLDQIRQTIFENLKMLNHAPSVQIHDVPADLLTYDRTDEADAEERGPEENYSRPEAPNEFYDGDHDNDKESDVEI
# GRK2 inh = blocks RNA aptamer binding to human GRK2; P25098; bead flow cytometry, FAM-aptamer displacement from GRK2; inhibition of aptamer binding, % at 10 µM; 330,000 tested, 0.59% active;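 active = inhibition of aptamer binding above 40%, roughly 3 SD of noise, on plates passing a quality check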;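 note: median bead fluorescence of bound FAM aptamer so fluorescent compounds give negative values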
# Cardio protect = modulators protecting cardiomyocytes from myocardial damage | H9c2 cardiomyocytes, H2O2 injury protection, ATPLite, 2 h | protection from H2O2 cell death, % at 20 µM | 360,000 tested, 0.63% active | AID 588492;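 active = compounds giving at least 50% protection of heart cells from peroxide-induced death in the single-dose screen, raw or plate-pattern-corrected value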;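 note: 0% = DMSO wells with peroxide and 100% = DMSO wells without peroxide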
# GRK2 CP1 = confirmation of human GRK2 inhibitors displacing RNA aptamer; shares compounds with GRK2 inh; bead-bound GRK2, FAM-aptamer displacement, flow cytometry; aptamer displacement, % at 10 µM; 2,000 tested, 4% active; AID 504451;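 active = aptamer displacement above 40%, near three times the noise of non-fluorescent compounds, on plates passing quality checks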;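 note: negative values mostly reflect intrinsic compound fluorescence rather than true enhancement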
# FAM quench CP1 = quenches fluorescent RNA aptamer, GRK2 hit artifact; shares compounds with GRK2 inh; Carboxyfluorescein RNA aptamer on beads, flow cytometry quenching; hits give low values; fluorescence response (% of DMSO), % at 10 µM; 2,000 tested, under 10 active;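 active = compounds that quench the bead-bound fluorescent RNA probe, cutting fluorescence to under half of the solvent control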;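 note: counterscreen run without GRK2 so only probe quenching by compound is measured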
# GRK2 confirm 2 = human GRK2 inhibition confirmation, cherry pick 2 | AID 504782 | shares compounds with GRK2 inh | inhibition of aptamer binding, % at 10 µM | bead-bound GRK2, FAM-aptamer displacement, flow cytometry | 360 tested, under 10 active;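 active = inhibition of aptamer binding above 40%, about triple the noise seen with nonglowing compounds, on plates passing quality control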;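 note: negative values mostly come from compounds that fluoresce themselves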
# FAM quench CP2 = counter-screen for GRK2 binding hits: quenchers of fluorescent RNA aptamer; shares compounds with GRK2 inh; carboxyfluorescein RNA aptamer beads, flow cytometry quenching; hits give low values; fluorescence response vs DMSO, % at 10 µM; 360 tested, under 10 active; AID 588494;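 active = response vs DMSO under 50%, meaning signal dropped by over half, treated as fluorescence quencher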;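 note: labelled aptamer on streptavidin beads without GRK2 as a quench counter-screen; 100% = bead fluorescence of DMSO wells and lower means quenching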
# * marks the source's active call; other numbers are inactive results; ? = inconclusive; · = not tested or not shown.
SMILES,Neddyl block,HDAC3 inh,GRK2 inh,Cardio protect,GRK2 CP1,FAM quench CP1,others
Cn1c(=O)n(CCc2ccccc2)c2ccccc21,0,-11,51*,3,-1,100,
CCc1cccc(C)c1NC(=O)CSc1n[nH]c(N)n1,-11,12,100*,12,-4,100,
CCC(C)NC(=O)/C(=C/c1ccco1)c1ccccc1 (stereo unspecified),13,1,1,1,·,·,
COc1ccccc1N1CCN(/N=C/c2ccc(Cl)c([N+](=O)[O-])c2)CC1,3,3,100*,-10,1,98,
CC12CCC(=O)N1C(C(=O)NCCc1ccc(S(N)(=O)=O)cc1)CS2 (stereo unspecified),9,0,0,0,·,·,
c1ccc(Cn2ccc(-c3cnc(-c4ccccc4)s3)n2)cc1,·,-93,1,-30,·,·,
Cc1ccccc1/C=N/Nc1ccnc2cc(Cl)ccc12,31,-7,0,-31,·,·,
COc1ccccc1C(=O)N/C(=C\c1cn(S(=O)(=O)N(C)C)c2ccccc12)C(=O)NCCCN1CCOCC1,-7,2,4,1,·,·,
CCNc1nc(SCC(=O)Nc2ccc(Cl)c(Cl)c2)nc(N(C)C)n1,-2,-6,45*,-16,0,105,
CCc1ccc(NC(=O)CSc2nc3ccccc3nc2N2CCCCC2)cc1,7,0,69*,-22,-2,92,
C=CCN(CC=C)CC(=O)Nn1c(C)ccc1C,1,·,·,5,·,·,
CCOC(=O)Nc1sc(C)nc1-c1ccccc1,7,-3,44*,12,-5,97,
COc1ccccc1C(CNC(=O)CNC(=O)c1ccccc1Cl)N1CCCC1 (stereo unspecified),3,3,0,7,·,·,
Oc1ccc(Br)cc1/C=N/Nc1nc(N2CCCCC2)nc(N2CCOCC2)n1,·,?,0,·,·,·,
CC(=O)c1c(C)[nH]c(C(=O)OCC(=O)N2c3ccccc3NC(=O)C2(C)C)c1C,1,3,0,18,·,·,
Cc1cc(C)c(C(N)=O)c(SCC(=O)c2cc(C)n(-c3cc(C)on3)c2C)n1,0,-2,0,-12,·,·,
Cc1ccc(CSc2nc3ccncc3[nH]2)cc1,4,·,78*,-34,1,100,
COc1ccc2[nH]c3c(=O)n(/N=C/c4ccc(OC)c(CN5CCCC5)c4)c(C)nc3c2c1,8,·,59*,3,-43,101,
CCc1ccccc1N(CC(=O)NC1CCCC1)C(=O)CNC(=O)c1cccs1,-1,1,0,1,·,·,
CC(C)(C)n1cnc2cc(NCc3ccccc3O)ccc21,9,8,27,-8,1,102,
CSc1nc(-c2ccco2)nn1C(=O)c1ccc(C)cc1,2,?,0,38,·,·,
Cc1c(C(=O)NCc2ccc3c(c2)OCCO3)sc(=O)n1Cc1cccc(C(F)(F)F)c1,-2,·,·,0,·,·,
CC1CC(C)CN(S(=O)(=O)c2cccc(C(=O)OCCN3CCCC3=O)c2)C1 (stereo unspecified),3,5,89*,-5,2,98,
Cc1ccc(C2(C)NC(=O)N(CC(=O)N3CCN(S(=O)(=O)c4ccc(Cl)s4)CC3)C2=O)cc1 (stereo unspecified),4,3,3,-4,·,·,
CSCc1cc(N(C)C)nc(SCc2ccc(Cl)c(Cl)c2)n1,6,3,76*,-5,1,55,
Oc1c(Cl)cc(Cl)cc1C=Nc1ccccc1N1CCCC1,·,10,1,·,·,·,
Cc1c(NC(=O)OC(C)C)sc(=S)n1C,-10,4,34,6,0,117,
O=C(N/N=C/c1cccnc1)c1cc(O)c(O)c(O)c1,-25,5,44*,-2,-9,99,
COc1ccc(/C=C/C(=O)c2cccc(-n3cnnn3)c2)cc1O,6,-4,98*,2,0,100,
